Screens (PubChem)
VACV mCherry inh – vaccinia inhibition (mCherry reporter) | Vaccinia virus mCherry reporter infection, fluorescence | Potency, µM (series often up to 36.5 µM), most hits filed as inhibitors | 310,000 tested, 0.63% active; calls by dose curve; tested in A549 cells; note: nearly all actives have a fitted effect of over 35% in size
SARS PLpro yeast-1 – inhibitors of SARS-CoV papain-like protease in yeast. S. cerevisiae expressing SARS-CoV PLpro, growth rescue. Potency, µM (highest dose often 32.9 µM), usual class: activators. 330,000 tested, 0.19% active. AID 485353; calls by dose curve; note: nearly all actives have a fitted effect of over 55% in size
AmpC detergent – AmpC beta-lactamase inhibition with detergent present. Potency, µM (series often up to 114 µM), usual class: inhibitors. AmpC hydrolysis of nitrocefin, absorbance 480 nm, 0.01% Triton. 370,000 tested, 0.041% active; note: nearly all actives have a fitted effect of over 25% in size
Target sequence (P00811 whole entry, looked up): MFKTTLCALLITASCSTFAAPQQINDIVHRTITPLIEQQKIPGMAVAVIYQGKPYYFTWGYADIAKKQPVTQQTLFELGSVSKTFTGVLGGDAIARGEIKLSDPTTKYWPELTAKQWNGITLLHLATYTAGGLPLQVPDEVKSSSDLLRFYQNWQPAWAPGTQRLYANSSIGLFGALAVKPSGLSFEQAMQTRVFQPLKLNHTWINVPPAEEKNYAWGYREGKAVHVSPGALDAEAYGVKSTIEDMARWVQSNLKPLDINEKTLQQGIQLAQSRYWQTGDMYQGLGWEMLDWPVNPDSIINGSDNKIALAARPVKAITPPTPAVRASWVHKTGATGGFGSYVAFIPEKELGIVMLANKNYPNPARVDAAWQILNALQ
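20 mM phosphate pH 7.0 + 0.01% (detergent screen) or 0.0001% Triton X-100; 5.3 nM AmpC reagent; cpd preinc 15 min RT; nitrocefin (800 uM stock) to start; A480 q20 s × 4 min; Activity was normalised to no-enzyme and no-compound control wells.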
AmpC inh no detg – inhibitors of E. coli AmpC beta-lactamase without detergent; AmpC nitrocefin hydrolysis, absorbance 480 nm, 0.0001% Triton; Potency, µM (titrated, usually from 57.1 µM), most hits filed as inhibitors; 330,000 tested, 0.52% active; AID 485341; note: nearly all actives have a fitted effect of over 20% in size
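20 mM phosphate pH 7.0 + 0.01% (detergent screen) or 0.0001% Triton X-100; 5.3 nM AmpC reagent; cpd preinc 15 min RT; nitrocefin (800 uM stock) to start; A480 q20 s × 4 min; Activity was normalised to no-enzyme and no-compound control wells.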
AMA1-RON2 inh – AMA1-RON2 (P. falciparum) interaction inhibition; Potency, µM (series often up to 58.2 µM), actives largely listed as inhibitors; AlphaScreen AMA1-biotinylated RON2 peptide binding; 360,000 tested, 0.2% active; note: nearly all actives have a fitted effect of over 45% in size
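AMA1 (3D7) with his tag at 25 nM final met compounds first, then biotinylated RON2 peptide at 25 nM; detection used donor plus acceptor beads, 10 µg/mL apiece, read by AlphaScreen after 30 min at room temperature.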
VACV Venus inh – vaccinia inhibition (Venus reporter) | Potency, µM (series often up to 36.5 µM), hits mostly inhibitors | 330,000 tested, 0.46% active | AID 720580 | Vaccinia virus Venus reporter expression, fluorescence; calls by dose curve; tested in A549 cells; note: nearly all actives have a fitted effect of over 30% in size
SARS PLpro yeast-2 – Validates SARS-CoV PLpro inhibitor hits in yeast. shares compounds with SARS PLpro yeast-1. yeast expressing SARS-CoV PLpro, growth phenotype rescue. calls only. 1,000 tested, 19% active; call rule not given here
A number is an active result; n = inactive; u = inconclusive; x = not tested or not shown; + = active, no number; ! = a repeat was not active; [ ] = dose if it differs, or a comment. Sampled rows, rich in hits. Any-hit rate of the full collection: about 1.3%. Unless noted, calls come from the whole dose curve; as a rule, active = well fitted curve in the direction sought with a large enough effect; inconclusive = small, poorly fitted or top-dose-only effect, or another doubt; inactive = no such curve, though single readings can be large; an effect the other way counts as inactive or inconclusive.

SMILES	VACV mCherry inh	SARS PLpro yeast-1	AmpC detergent	AmpC inh no detg	AMA1-RON2 inh	VACV Venus inh	SARS PLpro yeast-2
Cc1cccc(NC(=S)NCC2CCCO2)c1 (stereo not given)	n	u	n	n	n	n	n
Cc1ccc(C(=O)N(Cc2cc3ccc(F)cc3nc2N2CCC(O)CC2)CC2CCCO2)cc1 (stereo not given)	n	x	x	x	x	n	x
O=P(N1CCCCC1)(N1CCCCC1)C(Cl)(Cl)Cl	x	u	n	n	n	x	n
CN(C)/C=C1\C(=O)ON=C1c1ccccc1	n	n	n	n	n	n	x
COc1ccc(-c2nc3cc(F)ccc3cc2CN(C(=O)c2ccc3c(c2)OCO3)C2CC2)cc1	n	x	x	x	x	n	x
N#Cc1nc(N2CCCCC2)nc(N(c2ccccc2)c2ccccc2)n1	n	x	x	x	x	n	x
O=C(Nc1nc(-c2ccccn2)cs1)C1COc2ccccc2O1 (stereo not given)	u	u	n	n	n	u	+
CCOC(=O)C(C)S(=O)(=O)c1ccc(C(F)(F)F)cn1 (stereo not given)	x	u	n	n	n	n	n
COc1ccc(-n2c(CNC(=O)c3cccc4ccccc34)nnc2SC)cc1	n	x	x	x	x	n	x
Cc1oc(-c2ccc(Cl)cc2)nc1CSc1nc2ncccc2[nH]1	n	x	n	x	x	n	x
C/C(=N\NC(=S)NC1CCCCC1)c1ccccc1	n	7.9µM	n	n	n[11.6 µM]	n	+
O=C(/C=C/c1ccc(Cl)cc1Cl)c1ccc[nH]1	x	n	n	n	n	x	x
COc1ccc2ccccc2c1/C=N/NC(=S)Nc1cc(S(=O)(=O)N2CCOCC2)ccc1N1CCOCC1	n	n	n	n	n	n	x
Cc1ccc2c(c1)CC1(CN2C)C(=O)NC(=O)N(c2cc(C)ccc2C)C1=O (stereo not given)	x	n	n	n	n	x	x
CCn1c(-c2ccccc2F)nc2cc(NC(C)=O)cc(C(=O)N3CCC[C@H]3C(=O)OC)c21	n	x	x	x	x	n	x
COc1ccc2c(c1)OC[C@H]1[C@H]2N2C(=O)CN(Cc3ccc(C)cc3)C(=O)[C@@]2(C)[C@H]1c1ccccc1	n	11µM	n	n	n	n	n
OC(c1cccnc1)c1ccc2c(c1)CN(Cc1ccc(-c3ccccc3Cl)o1)CCO2 (stereo not given)	n	x	x	x	x	n	x
O=C(O)c1cc(C2CC2)nn1-c1ccccc1	x	u	n	n	n	x	n
COc1ccc(CN2CCOc3ccc(C(O)c4cccnc4)cc3C2)c(F)c1 (stereo not given)	n	x	x	x	x	n	x
COc1ccc(/C=N\NC(=O)c2cc(O)c(O)c(O)c2)cc1CN1CCN(c2ccc(F)cc2)CC1	n	13µM	n	n	n	n	+
COc1cccc(/C=C/c2ccnc3ccccc23)c1OC	n	x	x	x	x	n	x
CC(C)CN(C(=O)COC(=O)c1cncc(Br)c1)c1c(N)n(Cc2ccccc2)c(=O)[nH]c1=O	n	n	n	n	n	n	x
Cc1ncc2c(c1CNS(=O)(=O)N(C)C)CCN(C(=O)/C=C/c1ccccc1Cl)C2	n	x	x	x	x	n	x
Cc1cnc(-n2ncc(C(=O)NCCN3CCOCC3)c2-c2cccs2)nc1-c1ccc(F)cc1	n	x	x	x	x	n	x
Cc1cnc(-n2ncc(C(=O)NCc3ccccn3)c2C2CC2)nc1-c1cccs1	n	x	x	x	x	n	x
SMILES	VACV mCherry inh	SARS PLpro yeast-1	AmpC detergent	AmpC inh no detg	AMA1-RON2 inh	VACV Venus inh	SARS PLpro yeast-2
Cc1ccc(NC(=O)c2cccc(NC(=O)/C=C/c3ccco3)c2)cc1C	n	n	u	n	n	n	x
O=C(C[n+]1c2ccccc2cc2ccccc21)c1ccc(F)cc1	n	x	x	x	x	n	x
CCC(CC)C(=O)NCCc1cc2c(OC)ccc(OC)c2[nH]c1=O	x	n	n	n	n	u	x
CC(C)Nc1nc(NC(C)C)nc(OCCOC(=O)c2ccccc2)n1	n	u	n	n	n	n	n
CN(Cc1ccon1)C(=O)c1cnn(-c2nccc(-c3ccc4c(c3)OCO4)n2)c1C1CC1	n	x	x	x	x	n	x
CC(=O)c1c(C)[nH]c2ccc(OCC(O)CNCCc3ccccc3)cc12 (stereo not given)	n	x	x	x	x	n	x
O=C(CSc1cccc[n+]1[O-])Nc1cccc(Oc2ccccc2)c1	n	u	n	n	n	n	n
CC1(C)S[C@@H]2[C@H](N3C(=O)C(c4ccccc4)NC3(C)C)C(=O)N2[C@H]1C(=O)O (stereo not given in full)	n	x	x	x	x	n	x
COc1ccc(/C=C2\CN(Cc3ccccc3)C/C(=C\c3ccc(OC)cc3)C2=O)cc1	n	20µM	n	n	n	n	n
COc1ccc(S(=O)(=O)N(CCO)c2ccccc2CN(C)C/C=C/c2ccc(Cl)cc2)cc1	n	x	x	x	x	n	x
O=C(N/N=C/c1c(O)n(-c2ccc(Cl)cn2)c(=O)c2ccccc12)c1ccncc1	n	13µM	n	n	n	n	n
O=C(NC(c1ccc(Cl)cc1)c1cc(Cl)c2cccnc2c1O)c1cccnc1 (stereo not given)	n	2.51µM	n	n	n	n	n
O=S(=O)(c1ccc(OCC(O)CN2CCN(c3ccccc3)CC2)cc1)N1CCOCC1 (stereo not given)	n	u	n	n	n	n	n
Cc1nnc2n(-c3ccccc3)c(=O)c3c4c(sc3n12)COC(C)(C)C4	x	u	n	n	n	n	n
CC(=O)N(C)Cc1ccc(C(=O)CCl)cc1	n	7.9µM	n	n	n	n	+
CCOc1ccc(NC(=O)CCCOc2cc(=O)n(C)c3ccccc23)cc1	n	u	n	n	n	n	+
COCCOC(=O)c1[nH]c2c(c1C)C(=O)CC(c1cc(OC)c(OC)c(OC)c1)C2 (stereo not given)	n	n	n	n	n	n	x
CCOC(=O)c1cnn(Cc2ccccc2)c1N	n	u	u	n	n	n	n
O=C1C=CC(=O)N1Nc1ccc(Br)cc1	n	u	n	n	n	n	n
CCCCOc1ccc(C(=O)NCC(=O)NC2CC2)cc1	n	11µM	n	n	n	n	n
OCCN(CCO)c1ccc(/C=C/c2ccnc3ccccc23)cc1	n	x	x	x	x	n	x
CNC(=S)N/N=C(\C)c1ccc(Cl)s1	u	u	n	n	n	u	x
Cc1ccc(S(=O)(=O)N2CCCc3cc(NS(=O)(=O)c4ccccc4)ccc32)cc1	n	x	n	x	x	n	x
O=C(NC1CCCCC1)/C(=N\O)c1ccccn1	n	u	n	n	n	n	n
COc1ccc(-c2cc(C(=O)N/N=C/c3ccc4c(c3)OCO4)c3ccccc3n2)c(OC)c1	u	n	u	n	n	n	x
CC(=O)Nc1ccc(Oc2ccc([N+](=O)[O-])cc2Cl)cc1	n	n	n	n	n	n	x
O=C1c2cccnc2C(=O)N1CO	x	n	n	n	n	n	x
C/C(CC1CC(C)OC1=O)=N\NC(N)=S (stereo not given)	x	u	n	n	n	x	x
COc1ccc2[nH]cc(C(=O)CNc3nccs3)c2c1	n	x	x	x	x	n	x
